# Measured values as given in PubChem BioAssay (EPA / NIEHS).
# Activity calls are given as the source filed them. The calls were made as follows: active = hit-call score of the fitted dose curve at least 0.9, where 1 is the maximum; inactive = score below 0.9.
# Read-out: Collagen III, COL3A1 (gene 1281)
# Experiment: BSK_hDFCGF_CollagenIII: BioMAP Diversity Plus: hDFCGF Assay for Collagen III Biomarker Activity (AID 2283056)
# Details: primary human foreskin fibroblasts; actives raise or lower the signal
# Protocol: BSK_hDFCGF is a cell-based, multiplexed-readout assay that uses foreskin fibroblast, a human skin primary cell, with measurements taken at 24 hours after chemical dosing in a 96-well plate.BSK_hDFCGF_CollagenIII is an assay component measured in the BSK_hDFCGF assay. It measures Collagen antibody related to regulation of gene expression using ELISA technology.Data from the assay component BSK_hDFCGF_CollagenIII was analyzed into 1 assay endpoint. This assay endpoint, BSK_hDFCGF_CollagenIII, was analyzed with bidirectional fitting relative to DMSO as the negative control and baseline of activity. Using a type of binding reporter, gain or loss-of-signal activity can be used to understand changes in the signaling as they relate to the gene COL3A1. Furthermore, this assay endpoint can be referred to as a primary readout, because this assay has produced multiple assay endpoints where this one serves a signaling function. To generalize the intended target to other relatable targets, this assay endpoint is annotated to the cell adhesion molecules intended target family, where the subfamily is collagen.
# The levels of cell surface (or secreted, indicated by the prefix "s") biomarker endpoints were measured by ELISA. Overt cytotoxicity to cells in confluent adherent cultures (all systems other than the BT system) was assessed by measuring total protein levels using sulforhodamine B (SRB) staining in parallel cultures at the time of biomarker measurements, indicated as SRB endpoints. For proliferation assays for adherent cell types, individual cell types are cultured at sub-confluence and relative cell numbers quantified by SRB staining at time points optimized for each system (48 h: 3C and CASM3C systems; 72 h: BT and HDF3CGF systems; 96 h: SAg system). SRB was performed by staining cells with 0.1% SRB after fixation with 10% TCA and reading wells at 560 nm.Viability and proliferation of PBMC (T cells) was quantified by Alamar Blue reduction for the SAg and BT systems. For PBMC viability (referred to as PBMC Cytotoxicity within the assay endpoint names), cells were plated (75,000/well in a 96-well plate) and then chemical samples added for 1 h before addition of activators, SEB and TSST-1 (20 ng/mL final concentration each). Cells were incubated for 90 h. Then, Alamar Blue (20 uL/well) (Invitrogen, Cat DAL1100) was added for 6 h, and the plates were read with a fluorescence microplate reader at 546/580 nm (excitation/emission). For PBMC proliferation, cells were plated and activated as above but incubated for only 16 h prior to addition of Alamar Blue. Plates were read after 6 h.
SMILES,AC50,outcome
C#CC(C)(C)NC(=O)c1cc(Cl)cc(Cl)c1,2.72 µM (active),–
CC(C)=CC1C(C(=O)OCN2C(=O)C3=C(CCCC3)C2=O)C1(C)C (stereo not given),20 µM (active),–
CCOP(=S)(OCC)OC(Cl)C(Cl)(Cl)Cl (stereo not given),11.1 µM (active),–
CSC1=N[C@@](C)(c2ccccc2)C(=O)N1Nc1ccccc1,25 µM (active),–
COc1ccc(C(=CC(=O)N2CCOCC2)c2ccc(Cl)cc2)cc1OC,–,inactive
CN(C)C(=O)Nc1cccc(C(F)(F)F)c1,–,inactive
CC(=NC#N)N(C)Cc1ccc(Cl)nc1,–,inactive
C=C(C)[C@H]1Cc2c(ccc3c2O[C@@H]2COc4cc(OC)c(OC)cc4[C@@H]2C3=O)O1,–,inactive
C#CCC1=C(C)C(OC(=O)C2C(C=C(C)C)C2(C)C)CC1=O (stereo not given),29.4 µM (active),–
CC(COc1ccc(Oc2ccccc2)cc1)Oc1ccccn1 (stereo not given),–,inactive
CCNc1nc(Cl)nc(NC(C)(C)C#N)n1,–,inactive
COP(=O)(OC)SCn1c(=O)oc2cc(Cl)cnc21,14.7 µM (active),–
CCCCSP(=O)(SCCCC)SCCCC,20 µM (active),–
CC(C)[C@H](C(=O)O[C@H](C#N)c1cccc(Oc2ccccc2)c1)c1ccc(Cl)cc1,–,inactive
CCOP(=S)(OCC)SCCSCC,–,inactive
CCCSP(=O)(OCC)Oc1ccc(Br)cc1Cl (stereo not given),20 µM (active),–
COP(=O)(OC)OC(Br)C(Cl)(Cl)Br (stereo not given),31.5 µM (active),–
CCOC(=O)COc1cc(-c2nn(C)c(OC(F)F)c2Cl)c(F)cc1Cl,–,inactive
COc1cc(OC)nc(Sc2cccc(Cl)c2C(=O)O)n1,–,inactive
CN1COCN(Cc2cnc(Cl)s2)C1=N[N+](=O)[O-],–,inactive

SMILES,AC50,outcome
Cc1cc(C2CC2)nc(Nc2ccccc2)n1,–,inactive
CCCCOC(=O)c1ccccc1C(=O)O,–,inactive
Cc1nn(-c2cc(NS(C)(=O)=O)c(Cl)cc2Cl)c(=O)n1C(F)F,–,inactive
C[Si](Cn1cncn1)(c1ccc(F)cc1)c1ccc(F)cc1,–,inactive
CSc1nc(NC(C)C)nc(NC(C)C)n1,–,inactive
CCCCN(CC)c1c([N+](=O)[O-])cc(C(F)(F)F)cc1[N+](=O)[O-],–,inactive
CCCOCC(=Nc1ccc(Cl)cc1C(F)(F)F)n1ccnc1,29.4 µM (active),–
CSc1nnc(C(C)(C)C)c(=O)n1N,3.97 µM (active),–
N#CSCSC#N,2.52 µM (active),–
CCOP(=O)(SC(C)CC)N1CCSC1=O (stereo not given),–,inactive
CC1(C(=O)Nc2ccc(O)c(Cl)c2Cl)CCCCC1,–,inactive
FC(F)C(F)(F)OCC(Cn1cncn1)c1ccc(Cl)cc1Cl (stereo not given),–,inactive
CCOP(=S)(Oc1cnc(C(C)(C)C)nc1)OC(C)C (stereo not given),31.3 µM (active),–
O=c1ccc(=O)[nH][nH]1,–,inactive
CCC(=O)Nc1ccc(Cl)c(Cl)c1,–,inactive
Nc1c(Cl)cc([N+](=O)[O-])cc1Cl,–,inactive
CCOP(=S)(OCC)Oc1ccc2c(C)c(Cl)c(=O)oc2c1,20 µM (active),–
CCCOc1nn(C(=O)NS(=O)(=O)c2ccccc2C(=O)OC)c(=O)n1C,–,inactive
C[N+]1(C)CCCCC1,–,inactive
Nc1nc(N)nc(NC2CC2)n1,–,inactive
